# Active and inactive are the calls of the source. Rule for the calls: active = hit-call score of the fitted dose curve at least 0.9, where 1 is the maximum; inactive = score below 0.9.
# Target: human CK1delta CK1 Kinase, CSNK1D (gene 1453) (UniProt P48730)
# Experiment: ERF_TW_ENZ_hCSNK1D: Eurofins (ERF) Enzymatic Radiometric [10 uM ATP] Assay for human CK1delta CK1 Kinase
# Protocol: ERF_TW_ENZ_hCSNK1D is a biochemical, single-readout assay that uses extracted gene-proteins in a cell-free assay. Measurements were taken 0.5 hour after chemical dosing in a 96-well plate. See CK1delta Human CK1 Kinase Enzymatic Radiometric Assay [10 uM ATP], Panlabs.ERF_TW_ENZ_hCSNK1D is an assay component calculated from the ERF_TW_ENZ_hCSNK1D assay. It is designed to measure enzyme activity using a type of enzyme reporter as detected by scintillation counting with radiometry technology.Data from the assay component ERF_TW_ENZ_hCSNK1D was analyzed at the assay endpoint, ERF_TW_ENZ_hCSNK1D, in the positive analysis fitting direction relative to DMSO as the negative control and baseline of activity. Using a type of enzyme reporter, loss-of-signal activity can be used to understand changes in enzymatic activity as they relate to gene CSNK1D. To generalize the intended target to other relatable targets, this assay endpoint is annotated to the kinase intended target family, where the subfamily is serine/threonine kinase.
# CK1d (h) is incubated with 8 mM MOPS pH 7.0, 0.2 mM EDTA, 200 uM KRRRALS(p)VASLPGL, 10 mM MgAcetate and [gamma-33P]-ATP (specific activity and concentration as required). The reaction is initiated by the addition of the Mg/ATP mix. After incubation for 40 minutes at room temperature, the reaction is stopped by the addition of phosphoric acid to a concentration of 0.5%. […]
# Sequence of human CK1delta CK1 Kinase, CSNK1D (gene 1453) (P48730 whole entry, looked up): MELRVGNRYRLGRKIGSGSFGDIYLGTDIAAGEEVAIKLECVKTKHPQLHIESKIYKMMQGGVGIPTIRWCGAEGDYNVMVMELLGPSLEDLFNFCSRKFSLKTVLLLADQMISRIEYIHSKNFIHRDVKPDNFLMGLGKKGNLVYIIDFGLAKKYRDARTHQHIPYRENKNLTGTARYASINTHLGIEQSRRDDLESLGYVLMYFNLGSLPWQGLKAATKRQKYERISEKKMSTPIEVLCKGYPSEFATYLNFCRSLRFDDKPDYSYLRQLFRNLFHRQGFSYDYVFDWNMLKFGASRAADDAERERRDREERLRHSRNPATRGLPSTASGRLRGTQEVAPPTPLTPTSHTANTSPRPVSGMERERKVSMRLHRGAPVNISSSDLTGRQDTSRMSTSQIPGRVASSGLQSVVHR
row,SMILES,AC50
1,O=C(/C=C/c1ccc(O)cc1)CC(=O)/C=C/c1ccc(O)cc1,1.66 µM (active)
